The values below come from PubChem BioAssay (NCATS).

Values joined by “and” are separate entries in the source; they are usually repeats but may differ in a detail not shown here. Equal entries are not always repeated. Inconclusive results are not listed. Active and inactive are the calls of the source. Unless noted, calls come from the whole dose curve; as a rule, active = well fitted curve in either direction with a large enough effect (not every such curve was filed as active); inconclusive = small, poorly fitted or top-dose-only effect, or another doubt; inactive = flat fitted curve, though single readings scatter.

Experiment [1] in a line: AP1 Signaling Pathway (AID 357). Note: % is set by controls: 0 for no effect and ±100 for the full control effect. The conditions noted are these: ME-180 AP-1-bla reporter, EGF-induced, beta-lactamase ratio, 5 h. The method in brief: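 Cells are seeded overnight, exposed to compound titrations and an EC50 level of EGF for 5 hours at 37 °C, then loaded with CCF4 dye for 2.5 hours. Beta-lactamase activity under the AP-1 element is read as a blue/green ratio.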

Experiment [2] addresses Cytochrome P450 1A2 (Homo sapiens) (UniProt P05177). Briefly: p450-cyp1a2 (AID 410; calls by dose curve; note: potency is the fitted concentration of half-maximal effect). The conditions noted are these: recombinant CYP1A2, luciferin-ME demethylation, luminescence; series mostly up to 57 µM. The method in brief:
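O-Demethylation of luciferin 6' methyl ether by human CYP1A2 is monitored as luciferase luminescence. Substrate sits at Km (100uM); enzyme is 20nM. Values are scaled to 57 uM furafylline as maximal inhibition.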

Experiment [3] can be described thus: NFAT Signaling Pathway (AID 444).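 Note: carbachol stimulus at about its EC50 of 1 µM final; % is set by controls: 0 for no effect and ±100 for the full control effect.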 The conditions noted are these: Jurkat NFAT-bla M1, carbachol, beta-lactamase ratio, 5 h. The method in brief:
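Jurkat cells carrying an NFAT-driven β-lactamase reporter and co-transfected muscarinic M1 receptor were treated with compound plus carbachol (1 uM final, an EC50 level) for 5 h at 37 °C. CCF4 loading followed for 1 h at RT; 460/530 nm ratio gave %activity.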

The nature of experiment [4]: Stat Signaling Pathway (AID 446).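 Note: ME-180 cervical cancer cells given 40 pM IL-6 alongside compound; SIE-controlled beta-lactamase reporter measured as 460/530 nm FRET emission ratio; % is set by controls: 0 for no effect and ±100 for the full control effect.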 The conditions noted are these: ME-180 (cervical carcinoma) SIE beta-lactamase reporter, IL-6 stimulated, 5 h. The method in brief: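 Normalization used AC90 stimulation (300 pM IL-6) and AC90 inhibition (125 nM pan-JAK inhibitor at 40 pM IL-6). The underlying signal is SIE-driven beta-lactamase in ME-180 cells after 5 h IL-6 exposure with compound.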
The target in experiment [5] is Glucocorticoid receptor (Homo sapiens) (UniProt P04150). Briefly: GR-GFP Redistribution (AID 450;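 active = compounds whose dose series gives a full or clear partial fitted curve of increased nuclear translocation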; note: potency is the fitted concentration of half-maximal effect). The conditions noted are these: U2OS GR-GFP nuclear translocation, laser cytometry, 2 h.
Experiment [6] shares this target. Briefly: GR-EFC Redistribution (AID 451; calls by dose curve; note: potency is the fitted concentration of half-maximal effect). The conditions noted are these: CHO-K1 GR-EFC translocation, beta-gal luminescence, 2 h. Summed up:
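CHO-K1 cells stably expressing nuclear-localized β-gal enzyme acceptor and GR fused C-terminally to the enzyme donor fragment; ligand-driven nuclear translocation restores β-gal by complementation. Compounds titrated up to 46 uM final, 2 h at 37 °C; luminescence read.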

For experiment [7], the target named is Mitogen-activated protein kinase 10 (Mus musculus) (UniProt Q61831). Briefly: JNK3 AlphaScreen Assay (AID 530).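 Note: kinase came from lysate of stimulated human HepG2 cells; % is set by controls: 0 for no effect and ±100 for the full control effect.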 The conditions noted are these: JNK3 lysate, c-Jun phosphorylation; series mostly up to 57.1 µM. Summed up: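 Phosphorylation of biotinylated GST-cJun(1-79) at Ser73 is measured by AlphaScreen proximity luminescence. Enzyme is JNK3 in HepG2 lysates activated with interleukin-1beta and tumor necrosis factor alpha; ATP is 10 uM final.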
In general terms: Alpha assays give light when donor and acceptor beads are brought close together.

For experiment [8], the target named is 3',5'-cyclic-AMP phosphodiesterase 4B (Homo sapiens) (UniProt Q07343). Briefly: qHTS Assay for Inhibitors of PDE-IV (AID 607; active = well fitted activation curve with a large enough effect in the main read-out, with a control signal flat, not every such curve was filed as active; note: % of control where 0% means no effect). The conditions noted are these: HEK293 ACTOne CNG channel cells, membrane potential fluorescence; series mostly up to 22.9 µM. The method in brief: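 HEK293 ACTOne cells with CNG channel (1000/well), endogenous PDE4; membrane potential dye, compounds up to 22.9 uM final. Fluorescence Ex 535/Em 590; RO 20-1724 (100 uM final) as reference.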
In general terms: In qHTS, concentration-response curves come from the screen itself.

Experiment [9] in a line: qHTS Assay for Lipid Storage Modulators (AID 1519; calls by dose curve). The conditions noted are these: Drosophila S3 cells, BODIPY lipid droplet/cell ratio, laser cytometry, cells loaded with oleic acid. Summed up:
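Cells seeded at 5,000 per well were treated with compounds over a concentration series and loaded with oleic acid (400 uM, as added). Lipid droplet fluorescence (488 nm excitation, 500-530 nm channel) was read by laser-scanning cytometry and normalized to 20 uM Triacsin C.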

The target of experiment [10] is Ubiquitin carboxyl-terminal hydrolase 1 (Homo sapiens) (UniProt O94782). Briefly: Inhibitors of USP1/UAF1: Pilot qHTS (AID 504865; active = well fitted curve in the direction sought with a large enough effect; an effect the other way counts as inactive or inconclusive;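 note: rhodamine fluorescence freed from ubiquitin-rhodamine substrate followed over time; top concentration of the series differs between compounds; % is set by controls: 0 for no effect and ±100 for the full control effect; nearly all actives have a fitted effect of over 35% in size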). The conditions noted are these: purified USP1/UAF1, Ub-rhodamine cleavage fluorescence; series mostly up to 54.9 µM. The method in brief: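 USP1/UAF1 complex at 1 nM preincubated 15 min at room temperature with compound, then Ub-Rho substrate added at 150 nM final. Fluorescence (480/540 nm) read kinetically in 50 mM HEPES pH 7.8, 0.5 mM EDTA, 1 mM TCEP, 0.1 mg/ml BSA, 0.01% Tween-20.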

For experiment [11], the target named is ATP-dependent 6-phosphofructokinase (Trypanosoma brucei brucei) (UniProt O15648). Briefly: qHTS Assay to Find Inhibitors of T. brucei phosphofructokinase: hit validation (AID 492961; active = well fitted curve in the direction sought with a large enough effect; an effect the other way counts as inactive or inconclusive). The conditions noted are these: T. brucei PFK, ADP-Glo luminescence; series mostly up to 24.3 µM. The method in brief: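 Percent activity derived from corrected luminescence, normalized between 0x and 1x enzyme controls, then fitted to concentration-response curves. Conditions: 1.25 nM PFK, 0.1 mM ATP, 0.5 mM F6P, 45 min RT.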

Experiment [12] has as its target Luciferin 4-monooxygenase (Photinus pyralis) (UniProt P08659). Briefly: Biochemical firefly luciferase enzyme assay for NPC (AID 624030; active = well fitted curve in the direction sought with a large enough effect; an effect the other way counts as inactive or inconclusive;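 note: purified P. pyralis luciferase at 10 nM with luciferin and ATP substrate; 0% = DMSO and -100% = full luciferase inhibition by PTC124 control; nearly all actives have a fitted effect of over 70% in size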). The conditions noted are these: purified P. pyralis luciferase, luminescence, 5 min; series mostly up to 58.6 µM. The method in brief:
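Counter-screen for direct inhibition of the luciferase enzyme by approved-drug library compounds, run at 10 nM enzyme in 50 mM Tris acetate (final). Luminescence was read within 5 min of enzyme-buffer addition and normalized to PTC124 versus DMSO (0%).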

The nature of experiment [13]: qHTS profiling for inhibitors of Plasmodium falciparum proliferation (AID 504749; active = well fitted curve in the direction sought with a large enough effect; an effect the other way counts as inactive or inconclusive;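 note: 0% = DMSO vehicle and full inhibition = artemisinin control; nearly all actives have a fitted effect of over 60% in size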). The conditions noted are these: P. falciparum in erythrocytes, SYBR Green DNA, 72 h, at 12.8 µM (top of the series). Summed up: (§1)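 Quantitative HTS: compounds pinned into medium, infected erythrocytes added (0.3% parasitemia, 2.5% hematocrit), 72 h culture at 37 C under 5% CO2. Saponin/Triton lysis with SYBR Green I, overnight RT, then fluorescence read.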

In the next experiment the test system is AS120. Described as above. The conditions noted are these: P. falciparum in erythrocytes, SYBR Green DNA, 72 h; series mostly up to 28.7 µM. The method in brief:
as §1

A further experiment has as its system CP201. The experiment is described as above. The conditions noted are these: P. falciparum in erythrocytes, SYBR Green DNA, 72 h; series mostly up to 12.8 µM. Summed up:
as §1

Another experiment concerns CP238. The experiment is described as above. The conditions noted are these: P. falciparum in erythrocytes, SYBR Green DNA, 72 h; series mostly up to 12.8 µM. The method in brief:
as §1

The subject of another experiment is CP262. The description is as above. The conditions noted are these: P. falciparum in erythrocytes, SYBR Green DNA, 72 h; series mostly up to 12.8 µM. The method in brief:
as §1

The next experiment has as its system CP265. Described as above. The conditions noted are these: P. falciparum in erythrocytes, SYBR Green DNA, 72 h; series mostly up to 12.8 µM. Summed up:
as §1

A further experiment concerns FAB9. The experiment is described as above. The conditions noted are these: P. falciparum in erythrocytes, SYBR Green DNA, 72 h; series mostly up to 12.8 µM. The method in brief: as §1
The next experiment concerns JCK. The description is as above. The conditions noted are these: P. falciparum in erythrocytes, SYBR Green DNA, 72 h; series mostly up to 12.8 µM. The method in brief:
as §1

Setting [14] is: at 7.69 µM (top of the series) unless noted.
Where [15] appears, read: measured here: cell count channel max response.
The mark [16] stands for this setting: measured here: lipid channel max response.

Chain of Ubiquitin carboxyl-terminal hydrolase 1 (Homo sapiens) (O94782 whole entry, looked up): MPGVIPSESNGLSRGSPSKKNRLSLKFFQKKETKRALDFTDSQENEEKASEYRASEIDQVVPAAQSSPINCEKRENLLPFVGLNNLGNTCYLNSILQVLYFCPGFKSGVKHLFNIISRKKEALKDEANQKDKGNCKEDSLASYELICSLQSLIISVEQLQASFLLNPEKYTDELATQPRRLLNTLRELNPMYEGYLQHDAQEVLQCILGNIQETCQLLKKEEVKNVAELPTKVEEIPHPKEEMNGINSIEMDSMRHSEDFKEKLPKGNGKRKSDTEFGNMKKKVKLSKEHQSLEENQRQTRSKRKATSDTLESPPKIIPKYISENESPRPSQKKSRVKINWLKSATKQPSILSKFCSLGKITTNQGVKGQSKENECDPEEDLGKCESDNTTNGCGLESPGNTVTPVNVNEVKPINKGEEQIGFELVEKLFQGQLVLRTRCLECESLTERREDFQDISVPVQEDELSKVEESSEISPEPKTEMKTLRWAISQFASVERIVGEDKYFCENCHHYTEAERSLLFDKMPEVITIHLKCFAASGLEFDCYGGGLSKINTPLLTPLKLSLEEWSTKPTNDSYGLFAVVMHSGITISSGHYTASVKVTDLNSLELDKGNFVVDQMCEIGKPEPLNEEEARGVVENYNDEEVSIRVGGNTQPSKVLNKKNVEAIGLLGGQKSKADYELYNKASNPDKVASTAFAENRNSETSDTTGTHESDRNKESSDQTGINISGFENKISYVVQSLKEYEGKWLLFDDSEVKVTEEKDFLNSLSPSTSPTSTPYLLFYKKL
Chain of 3',5'-cyclic-AMP phosphodiesterase 4B (Homo sapiens) (Q07343 whole entry, looked up): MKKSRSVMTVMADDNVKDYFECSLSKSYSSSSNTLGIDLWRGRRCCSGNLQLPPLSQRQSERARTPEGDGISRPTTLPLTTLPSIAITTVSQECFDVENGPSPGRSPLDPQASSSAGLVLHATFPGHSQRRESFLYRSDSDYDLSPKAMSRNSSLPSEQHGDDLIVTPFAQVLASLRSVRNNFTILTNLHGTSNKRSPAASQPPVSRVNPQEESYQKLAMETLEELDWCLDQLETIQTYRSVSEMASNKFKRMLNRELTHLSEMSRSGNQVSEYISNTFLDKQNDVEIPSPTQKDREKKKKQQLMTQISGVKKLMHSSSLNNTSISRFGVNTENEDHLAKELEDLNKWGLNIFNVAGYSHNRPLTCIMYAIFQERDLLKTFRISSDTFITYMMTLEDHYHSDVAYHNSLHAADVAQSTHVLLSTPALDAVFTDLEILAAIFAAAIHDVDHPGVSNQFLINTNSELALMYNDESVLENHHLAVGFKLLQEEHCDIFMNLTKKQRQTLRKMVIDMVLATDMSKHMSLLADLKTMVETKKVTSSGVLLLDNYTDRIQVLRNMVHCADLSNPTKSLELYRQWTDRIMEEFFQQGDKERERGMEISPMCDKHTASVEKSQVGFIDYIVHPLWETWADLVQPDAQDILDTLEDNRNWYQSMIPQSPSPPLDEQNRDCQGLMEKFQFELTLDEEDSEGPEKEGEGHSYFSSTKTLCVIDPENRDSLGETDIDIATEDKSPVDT
Chain of Glucocorticoid receptor (Homo sapiens) (P04150 whole entry, looked up): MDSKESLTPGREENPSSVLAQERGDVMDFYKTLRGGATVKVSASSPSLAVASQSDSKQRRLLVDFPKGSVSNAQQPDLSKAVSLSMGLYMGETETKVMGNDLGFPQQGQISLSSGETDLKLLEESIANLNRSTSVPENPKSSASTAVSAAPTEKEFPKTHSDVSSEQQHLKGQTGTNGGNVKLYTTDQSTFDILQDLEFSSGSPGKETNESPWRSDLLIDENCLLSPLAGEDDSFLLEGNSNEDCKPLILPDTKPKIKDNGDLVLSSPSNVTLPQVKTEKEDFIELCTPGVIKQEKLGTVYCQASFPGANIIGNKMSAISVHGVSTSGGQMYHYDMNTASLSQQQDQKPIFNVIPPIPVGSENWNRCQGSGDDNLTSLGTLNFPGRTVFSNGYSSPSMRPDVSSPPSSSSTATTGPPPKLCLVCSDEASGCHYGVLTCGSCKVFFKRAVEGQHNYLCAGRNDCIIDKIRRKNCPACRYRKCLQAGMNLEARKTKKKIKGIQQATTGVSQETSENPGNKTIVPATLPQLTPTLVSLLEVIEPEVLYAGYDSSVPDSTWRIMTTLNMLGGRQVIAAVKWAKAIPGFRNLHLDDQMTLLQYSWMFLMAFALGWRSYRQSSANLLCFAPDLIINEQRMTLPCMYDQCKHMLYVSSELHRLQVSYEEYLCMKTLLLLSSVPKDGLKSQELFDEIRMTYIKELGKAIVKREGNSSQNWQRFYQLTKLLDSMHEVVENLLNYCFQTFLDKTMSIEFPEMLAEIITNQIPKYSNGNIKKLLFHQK
Chain of Cytochrome P450 1A2 (Homo sapiens) (P05177 whole entry, looked up): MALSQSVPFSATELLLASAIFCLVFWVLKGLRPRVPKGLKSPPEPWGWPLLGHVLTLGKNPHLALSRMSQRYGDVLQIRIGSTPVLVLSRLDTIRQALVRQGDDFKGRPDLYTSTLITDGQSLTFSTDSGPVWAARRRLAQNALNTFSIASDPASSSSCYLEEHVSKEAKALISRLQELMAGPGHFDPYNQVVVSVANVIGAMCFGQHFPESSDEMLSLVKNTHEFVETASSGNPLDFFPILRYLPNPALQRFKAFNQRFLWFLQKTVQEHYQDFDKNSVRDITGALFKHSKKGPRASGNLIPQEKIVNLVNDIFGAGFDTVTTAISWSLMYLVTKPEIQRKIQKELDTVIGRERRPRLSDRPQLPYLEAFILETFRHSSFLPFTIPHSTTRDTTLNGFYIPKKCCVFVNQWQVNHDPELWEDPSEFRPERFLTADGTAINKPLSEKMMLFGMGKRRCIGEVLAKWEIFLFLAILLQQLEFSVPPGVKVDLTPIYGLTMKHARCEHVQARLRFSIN
Chain of ATP-dependent 6-phosphofructokinase (Trypanosoma brucei brucei) (O15648 whole entry, looked up): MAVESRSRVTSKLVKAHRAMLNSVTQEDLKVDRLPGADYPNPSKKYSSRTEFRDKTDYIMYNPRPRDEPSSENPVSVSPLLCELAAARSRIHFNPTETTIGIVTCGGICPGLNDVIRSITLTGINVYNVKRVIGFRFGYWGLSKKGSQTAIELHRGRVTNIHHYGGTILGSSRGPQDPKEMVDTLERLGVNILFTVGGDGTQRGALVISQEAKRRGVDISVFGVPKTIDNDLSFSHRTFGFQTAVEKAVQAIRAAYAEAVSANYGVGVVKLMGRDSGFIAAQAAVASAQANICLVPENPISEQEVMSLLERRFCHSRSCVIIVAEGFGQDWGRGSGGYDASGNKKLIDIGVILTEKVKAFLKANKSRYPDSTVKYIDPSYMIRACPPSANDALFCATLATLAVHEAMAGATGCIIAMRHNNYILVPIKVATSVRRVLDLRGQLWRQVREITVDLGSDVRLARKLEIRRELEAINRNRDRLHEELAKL
Chain of Luciferin 4-monooxygenase (Photinus pyralis) (P08659 whole entry, looked up): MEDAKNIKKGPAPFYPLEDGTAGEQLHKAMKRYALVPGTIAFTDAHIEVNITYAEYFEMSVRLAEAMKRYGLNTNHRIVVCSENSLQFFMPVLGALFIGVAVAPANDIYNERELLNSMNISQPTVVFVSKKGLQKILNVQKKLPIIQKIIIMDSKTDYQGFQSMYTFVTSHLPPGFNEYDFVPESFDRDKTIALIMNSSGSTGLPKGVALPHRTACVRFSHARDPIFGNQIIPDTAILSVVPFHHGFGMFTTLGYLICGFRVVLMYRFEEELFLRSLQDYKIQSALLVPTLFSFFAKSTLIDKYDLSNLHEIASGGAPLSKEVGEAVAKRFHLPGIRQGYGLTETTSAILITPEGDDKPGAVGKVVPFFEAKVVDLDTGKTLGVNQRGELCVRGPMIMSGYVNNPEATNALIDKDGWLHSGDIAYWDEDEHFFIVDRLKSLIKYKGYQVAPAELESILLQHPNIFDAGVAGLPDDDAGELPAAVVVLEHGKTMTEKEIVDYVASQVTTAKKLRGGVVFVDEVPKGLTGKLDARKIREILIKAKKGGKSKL

For the compound `CC(C)(Oc1ccc([C@@H]2CC2(Cl)Cl)cc1)C(=O)O`, the activity change, negative = inhibition is -1.19% (inactive) in [1] (at 17.2 µM (top of the series)); -10.2% (inactive) in [1] (at 38 µM (top of the series)); -16.8% (inactive) in [3] (at 17.2 µM (top of the series)); -7.66% (inactive) in experiment [3] (at 38 µM (top of the series)); -0.371% (inactive) in experiment [9] (at 25.7 µM (top of the series)). Also, the Potency entry in [2], in experiment [7], in experiment [8] and in experiment [10] was “inactive” in each case. For the same compound, the activity, negative = inhibition in experiment [4] (setting [14]) was -2.06% [at 17.2 µM] (inactive). Further, the Potency was > 46 µM (inactive) and > 20.6 µM (inactive) in experiment [5]; > 46 µM (inactive) and > 20.6 µM (inactive) in [6]. Further, the max response in experiment [9] (setting [15]) was -16.1%; in experiment [9] (setting [16]), -15.2%.
As for `CC(=O)N(CC(O)CN(C(C)=O)c1c(I)c(C(=O)NC[C@@H](O)CO)c(I)c(C(=O)NC[C@@H](O)CO)c1I)c1c(I)c(C(=O)NC[C@@H](O)CO)c(I)c(C(=O)NC[C@@H](O)CO)c1I`, the activity change, negative = inhibition was 2.7% [at 17.2 µM] (inactive) in [1] (setting [14]), -2.76% [at 17.2 µM] (inactive) in [3] (setting [14]) and 0.967% (inactive) in experiment [9] (at 25.7 µM (top of the series)). In addition, the Potency entry (in experiment [2]; in experiment [7]; in [8]; in experiment [10]; with AS120; in the experiment on CP201) was “inactive” throughout. Also, the Potency entry with CP238, in the experiment on CP262, in the experiment with CP265, in the experiment on FAB9 and with JCK was “inactive” in each case. Further, the activity, negative = inhibition in experiment [4] (setting [14]) is 4.45% [at 17.2 µM] (inactive); in experiment [13] (parasite line A), 5.56% (inactive); in experiment [13] (parasite line B) it was 6.47% (inactive). Besides, the Potency in experiment [5] and in experiment [6] was > 20.6 µM (inactive) each time. Moreover, the max response was -17.3% in experiment [9] (setting [15]) and -18.3% in experiment [9] (setting [16]). Also, the compound was called inactive in experiment [11] and in experiment [12].
With `C[C@@](N)(Cc1ccc(O)cc1)C(=O)O`, the activity change, negative = inhibition in [1] (setting [14]) was -8.05% [at 38 µM] (inactive) and -6.78% [at 38 µM] (inactive); in [3] (setting [14]), -13% [at 38 µM] (inactive) and 8.58% [at 38 µM] (inactive); in experiment [9] (at 57.5 µM (top of the series)), 1.23% (inactive). The Potency result in [2], in experiment [7], in [8] and in experiment [10] was “inactive” each time. Moreover, the activity, negative = inhibition in experiment [4] (setting [14]) was 3.69% [at 38 µM] (inactive). Further, the Potency in experiment [5] and in experiment [6] was > 46 µM (inactive) each time. Besides, the max response turned out to be 15.7% in [9] (setting [15]) and 18.3% in experiment [9] (setting [16]).
For `CC1=C(C(=O)O)N2C(=O)[C@@H](NC(=O)[C@@H](N)c3ccccc3)[C@@H]2SC1`, the activity change, negative = inhibition in experiment [1] (at 17.2 µM (top of the series)) is 16.3% (inactive); in experiment [1] (at 38 µM (top of the series)), 11% (inactive); in experiment [3] (at 17.2 µM (top of the series)), -9.84% (inactive); in experiment [3] (at 38 µM (top of the series)) it was -0.753% (inactive); in [9] (at 25.7 µM (top of the series)), -1.09% (inactive). The activity, negative = inhibition is 10.2% (inactive) in experiment [4] (at 17.2 µM (top of the series)) and 30.7% (inactive) in experiment [4] (at 38 µM (top of the series)). The Potency result in [7], in experiment [8] and in [10] was “inactive” throughout. Moreover, the figures for the max response in [9] (setting [15]) and in experiment [9] (setting [16]) were 0.948% and -0.484%, respectively.
As for `CN1[C@@H](CC(=O)c2ccccc2)CCC[C@@H]1C[C@@H](O)c1ccccc1`, the activity change, negative = inhibition in experiment [1] (at 17.2 µM (top of the series)) is -1.05% (inactive); in experiment [1] (at 38 µM (top of the series)), 6.06% (inactive); in experiment [9] (at 25.7 µM (top of the series)), -0.989% (inactive). Further, the Potency in experiment [2] was 31.6 µM (active) and 5.01 µM (active). In addition, the activity, negative = inhibition in experiment [4] (at 17.2 µM (top of the series)) is 0.159% (inactive); in experiment [4] (at 38 µM (top of the series)), -8.54% (inactive). For the same compound, the Potency entry in [7], in [8] and in [10] was “inactive” each time. Also, the max response was -6.57% in [9] (setting [15]) and -6.75% in experiment [9] (setting [16]).
